Among the test systems are PFTAIRE2; PHKG1; PHKG2; PIK3C2B; PIK3C2G; PIK3CA; PIK3CB; PIK3CD; PIK3CG.
Holding throughout (details): concentration: 1 μM, replicates: in singlicate; n = 1
Another test concerns T1, PFTK1.
T1 construct: gene CDK14
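Further: KINOMEscan kinase panel screen.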

`COC(=O)C(NC(=O)NC1CCN(c2ccnc(Nc3ccc(F)cc3)n2)C1)c1ccccc1` (centres unmarked) [GSK1379712]: the “%Inh” value was 14% with PFTAIRE2; 17% in the test with PFTK1; 0% with PHKG1; 0% in the test with PHKG2; 14% in the test on PIK3C2B; 0% in the test on PIK3C2G. For the same compound, the “%Inh” value in the test on PIK3CA is given as 1%; in the test on PIK3CB, 5%; in the test with PIK3CD it was 23%; with PIK3CG, 9%.

For `CC(=O)c1c(C)c2cnc(Nc3ccc(N4CCNCC4)cn3)nc2n(C2CCCC2)c1=O`, the “%Inh” value in the test on PFTAIRE2 was determined as 0%; with PFTK1 it was 5%; with PHKG1, 10%; in the test with PHKG2 it was 12%; with PIK3C2B, 0%; with PIK3C2G it was 0%. Moreover, the “%Inh” value in the test with PIK3CA is recorded as 3%; with PIK3CB, 0%; in the test on PIK3CD, 0%; in the test with PIK3CG, 12%.

For the compound `NS(=O)(=O)c1cccc(N/C=C2\C(=O)Nc3ccc(S(=O)(=O)Cc4c(Cl)cccc4Cl)cc32)c1` [GSK398099], the “%Inh” value with PFTAIRE2 turned out to be 26%; with PFTK1, 5%; with PHKG1, 0%; with PHKG2, 0%; with PIK3C2B it was 4%; in the test on PIK3C2G, 0%. Moreover, the “%Inh” value with PIK3CA was determined as 16%; with PIK3CB it was 0%; with PIK3CD it was 0%; in the test with PIK3CG, 41%.

In the case of `O=C1NC(=O)C(c2ccc(Cl)cc2)=C1Nc1ccc(O)cc1` [SB-340867], the “%Inh” value with PFTAIRE2 is 13%; in the test on PFTK1, 0%; in the test on PHKG1 it was 0%; in the test on PHKG2, 0%; in the test with PIK3C2B it was 0%; in the test on PIK3C2G it was 0%. In addition, the “%Inh” value in the test with PIK3CA was determined as 0%; with PIK3CB, 0%; in the test with PIK3CD, 0%; with PIK3CG, 17%.

Take `CN1c2ccc(-c3ccc(C(N)=O)cc3)cc2-c2[nH]ncc2S1(=O)=O`: the “%Inh” value in the test with PFTAIRE2 came out at 0%; in the test with PFTK1, 0%; with PHKG1, 0%; in the test with PHKG2, 14%; with PIK3C2B it was 0%; in the test on PIK3C2G, 0%. Further, the “%Inh” value with PIK3CA, in the test with PIK3CB, with PIK3CD and in the test on PIK3CG was 0% in each case.
